± gives the standard deviation of the averaged measurements.

The test system of assay [1] is DLD1. As to the kind of experiment: cell viability (CellTiter-Glo) relative to plate median (fraction of plate median); higher = more viable cells. The following applies: 5 µM; treatment time 24 h; reporter: 7TFP. The method, boiled down:
(§1)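 Values are well luminescence normalised to the plate median, from either a firefly luciferase or a CellTiterGlo readout on parallel plates. The cells, colorectal cancer lines stably transduced with lentiviral 7TFP or TCF4/Wnt firefly luciferase reporters, were treated with library compounds at a final 5 µM for 24 h. The mean of two independent replicates is listed.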

For assay [2], the system named is HCT116. Described as above. The note with it: 5 µM; treatment time 24 h; reporter: TCF4/Wnt. The procedure, abridged: as §1
Assay [3] deals with SW480. The assay is described as above. The following applies: 5 µM; treatment time 24 h; reporter: 7TFP. The method, boiled down: as §1
For assay [4], the system named is DLD1. As to the kind of experiment: TCF/Wnt firefly luciferase reporter signal relative to plate median (fraction of plate median); higher = higher Wnt reporter signal. The following applies: 5 µM; treatment time 24 h; reporter: 7TFP. The procedure, abridged:
as §1
A general note: Reporter assays use an easily measured gene product as a stand-in for the process of interest.

For assay [5], the system named is SW480. The assay is described as above. The note with it: 5 µM; treatment time 24 h; reporter: 7TFP. The procedure, abridged: as §1

Consider `OC(CCN1CCCCC1)(c1ccccc1)C1CC2C=CC1C2` (stereo not given), for which the cell viability in assay [1] was determined as 0.9145 ± 0.0021; in assay [2], 1.01 ± 0.12; in assay [3], 0.947 ± 0.052. In addition, the “TCF/Wnt firefly luciferase reporter signal” value came to 0.92 ± 0.23 in assay [4] and 0.835 ± 0.028 in assay [5].
For the molecule `CC(C(=O)O)c1cccc(C(=O)c2ccccc2)c1` (stereo not given), the cell viability in assay [1] was 1.14 ± 0.13; in assay [2], 0.931 ± 0.035; in assay [3], 1.04 ± 0.028. Besides, the “TCF/Wnt firefly luciferase reporter signal” value is 0.9355 ± 0.0064 in assay [4] and 1.03 ± 0.014 in assay [5].
In the same order, the values of `Fc1ccc([C@@H]2CCNC[C@H]2COc2ccc3c(c2)OCO3)cc1` are 0.977 ± 0.021, 1.02 ± 0.12, 1.02 ± 0.021, 1.1 ± 0.085 and 1.13 ± 0.042.
In the same order, the values of `COc1ccc(/C=C/C(=O)c2ccc(O)cc2O)cc1` are 0.938 ± 0.088, 0.947 ± 0.065, 1.035 ± 0.0071, 1.085 ± 0.0071 and 0.794 ± 0.054.
As for `C[C@@](Cc1ccc(O)c(O)c1)(NN)C(=O)O`, the results for the cell viability in assay [1], in assay [2] and in assay [3] were 1.01 ± 0.015, 0.981 ± 0.098 and 1.02 ± 0.067, respectively. For the same molecule, the “TCF/Wnt firefly luciferase reporter signal” value in assay [4] came out at 0.8725 ± 0.005; in assay [5] it was 0.95 ± 0.13.
Taken in the same sequence, the figures for `CCC1(C)OC(=O)N(C)C1=O` (stereo not given) were 1.04 ± 0.014, 0.873 ± 0.078, 0.908 ± 0.0028, 0.965 ± 0.0085 and 0.956 ± 0.076.
In the same order, the values of `CN1CCOC(c2ccccc2)c2ccccc2C1` (stereo not given) are 0.915 ± 0.048, 0.997 ± 0.1, 1 ± 0.014, 0.9875 ± 0.0035 and 0.883 ± 0.12.
Taken in the same sequence, the figures for `NCC[C@H](O)C(=O)N[C@@H]1C[C@H](N)[C@@H](O[C@H]2O[C@H](CN)[C@@H](O)[C@H](O)[C@H]2O)[C@H](O)[C@H]1O[C@H]1O[C@H](CO)[C@@H](O)[C@H](N)[C@H]1O` were 1.01 ± 0.014, 1 ± 0.037, 0.995 ± 0.036, 0.821 ± 0.11 and 0.905 ± 0.12.
With `C=C1c2c(Cl)ccc(O)c2C(=O)C2=C(O)[C@]3(O)C(=O)C(C(N)=O)=C(O)[C@@H](N(C)C)[C@@H]3[C@@H](O)[C@H]12.O=C(O)c1cc(S(=O)(=O)O)ccc1O`, the cell viability in assay [1] stood at 1.05 ± 0.021; in assay [2], 1.02 ± 0.042; in assay [3], 1.005 ± 0.0071. Also, the “TCF/Wnt firefly luciferase reporter signal” value turned out to be 1.05 ± 0.25 in assay [4] and 0.893 ± 0.062 in assay [5].
Taken in the same sequence, the figures for `CC(=O)O[C@]1(C(C)=O)CC[C@H]2[C@@H]3C=C(C)C4=CC(=O)CC[C@]4(C)[C@H]3CC[C@@]21C` were 0.988 ± 0.088, 0.971 ± 0.037, 0.984 ± 0.037, 1.03 ± 0.086 and 1 ± 0.04.
In the same order, the values of `CC(=O)c1ccc[nH]1` are 0.992 ± 0.04, 1.03 ± 0.048, 1.025 ± 0.0071, 0.87 ± 0.23 and 0.798 ± 0.14.
In the case of `CC(C)C1=CC2=CC[C@@H]3[C@](C)(CCC[C@@]3(C)C(=O)O)[C@H]2CC1`, the cell viability was determined as 0.967 ± 0.09 in assay [1], 0.97 ± 0.013 in assay [2] and 0.897 ± 0.012 in assay [3]. Besides, the “TCF/Wnt firefly luciferase reporter signal” value was 1.1 ± 0.11 in assay [4] and 0.912 ± 0.09 in assay [5].
Taken in the same sequence, the figures for `CCOC(=O)c1c(C)cc(O)cc1O` were 1.11 ± 0.085, 1.01 ± 0.09, 1.07 ± 0.014, 1.06 ± 0.14 and 1.08 ± 0.042.
As for `COc1ccc2cc([C@H](C)CO)ccc2c1`, the cell viability is 0.939 ± 0.0028 in assay [1], 0.862 ± 0.17 in assay [2] and 0.9375 ± 0.0021 in assay [3]. For the same molecule, the “TCF/Wnt firefly luciferase reporter signal” value came out at 1.11 ± 0.035 in assay [4] and 1.04 ± 0.05 in assay [5].
On to `COC(=O)[C@H](Cc1ccccc1)NC(=O)[C@@H](N)CC(=O)O`, for which the cell viability was determined as 0.952 ± 0.082 in assay [1], 1.08 ± 0.11 in assay [2] and 1.06 ± 0.014 in assay [3]. In addition, the “TCF/Wnt firefly luciferase reporter signal” value in assay [4] was found to be 1.045 ± 0.0071; in assay [5], 0.985 ± 0.14.
